This is one part of a sample in which hits are shown more often than they occur.
SARS PLpro yeast – blocks SARS-CoV papain-like protease in a yeast assay; S. cerevisiae expressing SARS-CoV PLpro, growth rescue; Potency, µM (highest dose often 32.9 µM), for inactives: at the highest dose activity, positive = growth rescue, usual class: activators; 0.19% of 330,000 active; AID 485353; calls by dose curve; also: potency is read from the fitted curve at half-maximal effect; 0% is about no effect; nearly all actives have a fitted effect of over 55% in size
AmpC inh detg – inhibitors of E. coli AmpC beta-lactamase with detergent; P00811; AmpC hydrolysis of nitrocefin, absorbance 480 nm, 0.01% Triton; Potency, µM (titrated, usually from 114 µM), inactives show at the highest dose activity change, negative = inhibition, most hits filed as inhibitors; 0.041% of 370,000 active; AID 485294;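 also: potency is read from the fitted curve at half-maximal effect; 0% = no-compound wells and -100% = no-enzyme wells; nearly all actives have a fitted effect of over 25% in size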
Target sequence (P00811 whole entry, looked up): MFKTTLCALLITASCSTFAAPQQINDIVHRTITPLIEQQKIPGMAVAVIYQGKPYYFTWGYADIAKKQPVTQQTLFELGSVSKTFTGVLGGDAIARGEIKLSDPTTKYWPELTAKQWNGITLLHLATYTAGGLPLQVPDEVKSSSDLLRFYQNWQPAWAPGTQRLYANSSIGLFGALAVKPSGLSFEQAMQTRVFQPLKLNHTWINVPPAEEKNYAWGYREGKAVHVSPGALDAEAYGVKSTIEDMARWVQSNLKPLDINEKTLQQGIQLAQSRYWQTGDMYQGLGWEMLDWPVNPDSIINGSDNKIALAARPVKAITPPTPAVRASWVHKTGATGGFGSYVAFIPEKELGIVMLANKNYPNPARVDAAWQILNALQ
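20 mM phosphate pH 7.0 + 0.01% (detergent screen) or 0.0001% Triton X-100; 5.3 nM AmpC reagent; cpd preinc 15 min RT; nitrocefin (800 uM stock) to start; A480 q20 s × 4 min; Activity was normalised to no-enzyme and no-compound control wells.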
AmpC no deterg – inhibitors of E. coli AmpC beta-lactamase without detergent; Potency, µM (doses to about 57.1 µM), for inactives: top-dose activity change, negative = inhibition, usual class: inhibitors; 0.52% of 330,000 active; P00811; AmpC nitrocefin hydrolysis, absorbance 480 nm, 0.0001% Triton;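 also: potency is read from the fitted curve at half-maximal effect; plate controls were no compound for no effect and no enzyme for full effect; nearly all actives have a fitted effect of over 20% in size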
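AmpC (5.3 nM in the dispensed reagent) in 20 mM phosphate pH 7.0 with 0.01% (detergent screen) or 0.0001% Triton X-100 was preincubated with compounds for 15 min at room temperature. Nitrocefin was then added from an 800 uM solution, and hydrolysis was followed at 480 nm.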
AMA1-RON2 inh – inhibitors of Plasmodium falciparum AMA1-RON2 interaction; AlphaScreen AMA1-biotinylated RON2 peptide binding; Potency, µM (titrated, usually from 58.2 µM), for the others: top-dose activity change, negative = inhibition, usual class: inhibitors; 0.2% of 360,000 active;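 also: potency is read from the fitted curve at half-maximal effect; 0% = vehicle wells and -100% = peptide control; nearly all actives have a fitted effect of over 45% in size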
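AMA1 (3D7) with his tag at 25 nM final met compounds first, then biotinylated RON2 peptide at 25 nM; detection used donor plus acceptor beads, 10 µg/mL apiece, read by AlphaScreen after 30 min at room temperature.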
Shiga inhibitor – Shiga toxin inhibition | 9.2% of 290,000 active | inhibition, % at 38.7 µM | AID 2315 | Vero cells, Shiga toxin protein synthesis inhibition reporter; in the data active = inhibition mostly above about 28%, no sharp cut-off; inactive = mostly below about 43%; also: 0% is about no effect
CHX counter – counter-screen for Shiga toxin inhibitors: cycloheximide protein synthesis inhibition | max response, % | AID 2314 | cell reporter, cycloheximide protein synthesis inhibition counterscreen | 12% of 300,000 active; in the data active = max response mostly above about 13%, no sharp cut-off; inactive = mostly below about 14%; also: read at 38.3 µM for the half of the compounds with a filed dose; 0% is about no effect
Starred values were filed as active, the others as inactive; u = inconclusive; x = no result shown; [ ] = another dose, or the depositor's remark. Unless noted, calls follow the shape of the dose curve; as a rule, active = well fitted curve in the direction sought with a large enough effect; inconclusive = small, poorly fitted or top-dose-only effect, or another doubt; inactive = no such curve, though single readings can be large; an effect the other way counts as inactive or inconclusive.

SMILES	SARS PLpro yeast	AmpC inh detg	AmpC no deterg	AMA1-RON2 inh	Shiga inhibitor	CHX counter
CN(C)c1ccc(/C=N/N=C/c2ccccc2O)cc1	2%	0%	-22%	13%[11.6 µM]	171*	76*
O=C(Nc1cccc(O)c1)c1cccc(S(=O)(=O)N2CCCCCC2)c1	8%	-11%	-50%	-5%	44*	23*
CN(Cc1nc(Cc2cccc(F)c2)no1)CC1COCCO1 (centres undefined)	-1%	1%	-26%	-6%	2	-2
c1ccc(-c2cn3c4c(sc3n2)CCCC4)cc1	-30%	0%	-38%	19%	-2	12*
O=C(CSc1nnc(NCc2ccccc2)s1)c1ccco1	-1%	-16%	-22%	-2%	78*	16
C#CCN(CC=C)C(=O)CCc1nnc(COc2ccccc2)o1	0%	-10%	2%	-8%	59*	42*
COC(=O)c1ccc2nc(-c3ccc(C)cc3)c(Cc3ccccc3OC)n2c1	x	x	x	24%	x	x
COc1ccc(-c2nc(CSc3nncn4c3cc3occc34)c(C)o2)cc1	x	-12%	x	x	x	x
O=C(Nc1ccnn1C1CCN(C2CCCCC2)CC1)c1cccc(F)c1	2%	u	10%	20%	8	-4
COC(=O)c1ccc(NS(=O)(=O)c2ccc(Cl)cc2)o1	5%	3%	-28%	-4%	-6	9
Cc1cc(Nc2cc(F)ccc2C)nc(-n2nc(C)cc2C)n1	x	-6%	x	x	x	x
Cc1noc(NS(=O)(=O)c2ccc(NC(=O)CSc3nnc4c(n3)[nH]c3ccccc34)cc2)c1C	5%	-7%	-42%	-12%	-8	-4
Cc1cccc(C)c1NC(=O)CNC(=O)c1ccc2nc[nH]c2c1	-2%	0%	-18%	17%	x	x
O=c1[nH]c2ccccc2cc1-c1nnn(-c2ccc(Cl)c(Cl)c2)n1	x	x	x	1%	x	x
CN(C)S(=O)(=O)c1ccc(Cl)c(NC(=O)COC(=O)CNS(=O)(=O)c2c(F)cccc2F)c1	x	x	x	0%	x	x
O=C(COc1ccc(Cl)cc1Cl)NC1CCSC1=O (centres undefined)	4%	u	-13%	3%	131*	40*
CC(C)(C)c1ccc(/C=C/C(=O)c2ccc(NC3=NCCCS3)cc2)cc1	-132%	-3%	49%	-6%	78*	31*
CN(CC(=O)NCCC1=CCCCC1)S(=O)(=O)c1ccc2c(c1)CCC(=O)N2	2%	u	3.2µM*	7%	17	-4
Cc1cc2n(n1)CCCN2C(=O)Nc1ccc(F)c(Cl)c1	x	1%	x	x	x	x
Cc1ccccc1OCC(=O)N(Cc1nc(-c2ccccc2)no1)C(C)C	-3%	-1%	29%	1%	-1	-1
NC(=O)c1cccnc1Nc1ccccc1F	-8%	-13%	-3%	-11%	28*	29*
O=C(NCC(=O)c1ccccc1)OCc1ccc([N+](=O)[O-])cc1	2%	-15%	-13%	3%	x	30*
CCOC(=O)c1ccc(NC(=O)N2CCc3ccccc3C2)cc1	-10%	-3%	-43%	0%	19	30*
Cc1ccc(NCc2ccccc2O)cc1	-5%	-7%	-41%	-15%	72*	30*
Cc1cccc(NC(=O)c2ccc3c(c2)CCN3S(C)(=O)=O)c1	-9%	-1%	-18%	-11%	47*	29*
SMILES	SARS PLpro yeast	AmpC inh detg	AmpC no deterg	AMA1-RON2 inh	Shiga inhibitor	CHX counter
Cc1ccc(Nc2nc(N)nc(CSc3ncccn3)n2)cc1	4%	-2%	-11%	-8%	68*	29*
COc1cc(/C=N/NC(=O)c2ccccn2)ccc1OC(=O)c1ccc(Br)cc1	-2%	-9%	-11%	26%	41	25*
COC(=O)c1ccccc1NC(=O)C1CC(c2ccccc2O)=NO1 (centres undefined)	4%	0%	-24%	6%	10	-1
CCCCCC(=O)N1C[C@H](n2cc(C3CC3)nn2)[C@@H](O)C[C@@H]1c1ccccc1	x	x	x	-5%	x	x
CC(C)(C)OC(=O)N[C@@H](C(=O)OC(C)(C)C)c1ccc(C(F)(F)F)cc1	-11%	-10%	23%	11%	x	x
CCc1cc(=O)oc2cc(C)c(CN3CCCC3)c(O)c12	5%	u	11µM*	12µM*	-10	-7
Nc1nc(SCc2ccccc2Cl)[nH]c(=O)c1-c1ccccc1	-1%	-4%	-35%	17%	16	10
O=C(N/N=C/C=C/c1ccccc1)c1cccnc1	1%	1%	-20%	98%	30*	-1
Cc1cc(C)n2c(SCCC(C)C)nnc2n1	-7%	-5%	6%	-11%	89	19*
COc1cccc(-c2csc(N3CCN(Cc4ccccc4)CC3)n2)c1	u	u	18%	18%	32	18*
Cc1nn2cc(-c3cccc(Cl)c3)cnc2c1Br	17%	-8%	-10%	5%	56*	14
O=C(C1CC1)N1CCc2cc(Br)cc(S(=O)(=O)Nc3ccc(F)c(F)c3)c21	x	7%	x	x	x	x
COc1ccccc1NC(=S)N/N=C/c1cccc(C)c1	5%	u	-38%	20%	17	23*
COc1cccc(-c2csc(N3CCN(C(=S)Nc4cccc(C)c4)CC3)n2)c1	-1%	8%	-11%	37%	41	18*
CCOc1ccc(CCNC(=O)c2cnccn2)cc1OCC	-4%	u	-1%	-8%	-14	-5
Cn1c(N/N=C2\CCCc3ccccc32)nc2c1c(=O)n(Cc1ccccc1)c(=O)n2C	29%	-11%	-19%	3%[11.6 µM]	-6	-6
CC1Cc2nc(SCC(=O)Nc3ccc4c(c3)OCO4)n(CCc3ccccc3)c(=O)c2S1 (centres undefined)	24%	u	u	-8%	-3	12
O=C(COc1ccccc1Cl)Nc1ccc(-c2nc3ccccc3s2)cc1	x	10%	x	x	31	38*
O=C(Nc1nc(-c2ccccc2)ns1)c1ccc(Cl)cc1	x	0%	x	x	x	x
COc1ccc(S(=O)(=O)n2ccc(-c3cnc(-c4ccccc4)s3)n2)cc1	-2%	-15%	-40%	24%	37	17*
CC(C)NC(=O)CSc1nc(-c2ccccc2)cs1	-2%	4%	0%	-7%	89*	26*
Cc1cc(-c2ccccc2)nc2[nH]n(-c3ccccc3)c(=O)c12	4%	-5%	-43%	6%	-17	-4
CN1CCC(=O)N([C@H](CO)c2ccccc2)CC1	1%	1%	-23%	-3%	15	18*
